Experimental data reported in PubChem BioAssay AID1159580 (chemical genetic matrix, 2015).
Where “and” joins values, the source holds several entries; their conditions need not be identical. Equal entries are not always repeated. Among all 5,500 compounds or so, about 2,000 (36%) were called active. Another 18% or so got no clear call; they are omitted. No stated cut-off is given here; in the data, active means normalized growth mostly below about 0.91 (no sharp cut-off); inconclusive means no clear call, values can overlap the other calls; inactive means mostly above about 0.92. This is one part of the list.

Assay: chemical genetic growth profiling, strain panel (AID 1159580);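 further: tested at 20 µM; growth read once vehicle control cultures reached saturation at 30 °C; 1 = growth at the plate median or of vehicle wells; lower values mean less growth of the strain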
Conditions: S. cerevisiae deletion strains, growth OD

Measured: normalized growth

CCCCC1C(=O)N(c2ccccc2)N(c2ccc(O)cc2)C1=O (stereo not given)
inactive: locus YAL021C, strain ccr4, active compounds read low 1.02 | locus YAL026C, strain drs2, active compounds read low 0.998 | locus YAL030W, strain snc1, active compounds read low 1 | locus YBL061C, strain skt5, active compounds read low 0.999 | locus YBR009C, strain hhf1, active compounds read low 0.998 | locus YBR021W, strain FUR4, active compounds read low 0.995 | locus YBR023C, strain chs3, active compounds read low 1 | locus YBR171W, strain sec66, active compounds read low 1.01 | locus YBR229C, strain ROT2, active compounds read low 0.953 | locus YBR231C, strain swc5, active compounds read low 1 | locus YBR279W, strain paf1, active compounds read low 0.993 | locus YCL011C, strain gbp2, active compounds read low 1.01 | locus YCL016C, strain dcc1, active compounds read low 1.01 | locus YCL029C, strain bik1, active compounds read low 0.969 | locus YCL061C, strain MRC1, active compounds read low 1.01 | locus YCL069W, strain vba3, active compounds read low 1 | locus YCR088W, strain abp1, active compounds read low 1.01 | locus YDL005C, strain med2, active compounds read low 0.995 | locus YDL035C, strain GPR1, active compounds read low 0.972 | locus YDL040C, strain nat1, active compounds read low 0.997 | locus YDL074C, strain BRE1, active compounds read low 0.947 | locus YDL101C, strain DUN1, active compounds read low 0.98 | locus YDL134C, strain PPH21, active compounds read low 0.999 | locus YDL185W, strain tfp1, active compounds read low 0.974 | locus YDL192W, strain arf1, active compounds read low 0.984 | locus YDR001C, strain nth1, active compounds read low 0.995 | locus YDR069C, strain doa4, active compounds read low 0.988 | locus YDR101C, strain arx1, active compounds read low 1.01 | locus YDR137W, strain rgp1, active compounds read low 0.98 | locus YDR150W, strain NUM1, active compounds read low 0.979 | locus YDR159W, strain sac3, active compounds read low 1 | locus YDR162C, strain NBP2, active compounds read low 0.99 | locus YDR195W, strain ref2 0.987 | locus YDR297W, strain sur2, active compounds read low 1.01 | locus YDR318W, strain mcm21, active compounds read low 0.994 | locus YDR334W, strain swr1, active compounds read low 1.01 | locus YDR335W, strain msn5, active compounds read low 1.01 | locus YDR388W, active compounds read low 0.998 | locus YDR392W, strain spt3, active compounds read low 1.01 | locus YDR502C, strain sam2, active compounds read low 0.99 | locus YEL003W, strain gim4, active compounds read low 0.998 | locus YEL037C, strain rad23, active compounds read low 1 | locus YEL061C, strain CIN8 (second series), active compounds read low 1 | locus YEL061C, strain CIN8, active compounds read low 0.987 | locus YER015W, strain faa2, active compounds read low 0.996 | locus YER016W, strain bim1, active compounds read low 0.998 | locus YER110C, active compounds read low 0.965 | locus YER111C, strain swi4, active compounds read low 1 | locus YER155C, strain BEM2 (second series), active compounds read low 1.04 | locus YER155C, strain BEM2, active compounds read low 0.997 | locus YER167W, strain BCK2, active compounds read low 0.987 | locus YFR010W, strain ubp6, active compounds read low 1.01 | locus YGL078C, strain dbp3, active compounds read low 0.995 | locus YGL086W, strain mad1, active compounds read low 0.963 | locus YGL167C, strain pmr1, active compounds read low 1 | locus YGL173C, strain kem1, active compounds read low 0.983 | locus YGL227W, strain vid30, active compounds read low 1.01 | locus YGL240W, strain doc1, active compounds read low 1 | locus YGL248W, strain PDE1, active compounds read low 0.97 | locus YGL253W, strain hxk2, active compounds read low 1.01 | locus YGR135W, strain pre9, active compounds read low 0.988 | locus YGR229C, strain SMI1, active compounds read low 0.992 | locus YGR252W, strain gcn5, active compounds read low 0.893 | locus YHR013C, strain ard1, active compounds read low 1 | locus YHR027C, strain rpn1, active compounds read low 0.999 | locus YHR030C, strain SLT2, active compounds read low 0.999 and 0.974 | locus YHR079C, strain IRE1 (second series), active compounds read low 0.997 | locus YHR079C, strain IRE1, active compounds read low 0.973 | locus YHR094C, strain hxt1, active compounds read low 0.993 | locus YHR129C, strain ARP1, active compounds read low 0.982 | locus YHR142W, strain chs7, active compounds read low 1.01 | locus YHR200W, strain rpn10, active compounds read low 0.988 | locus YIL066C, strain RNR3, active compounds read low 0.976 | locus YIL073C, strain SPO22, active compounds read low 1.01 | locus YIL125W, strain kgd1, active compounds read low 0.985 | locus YIR030C, strain dcg1, active compounds read low 0.983 | locus YJL092W, strain hpr5, active compounds read low 1.01 | locus YJL095W, strain BCK1 (second series), active compounds read low 1.01 | locus YJL095W, strain BCK1, active compounds read low 1 and 0.992 | locus YJL115W, strain asf1, active compounds read low 1.01 | locus YJL129C, strain trk1, active compounds read low 0.997 | locus YJL134W, strain LCB3, active compounds read low 0.988 | locus YJL154C, strain vps35, active compounds read low 1 | locus YJL164C, strain tpk1, active compounds read low 0.994 | locus YJL166W, strain qcr8, active compounds read low 1.01 | locus YJL168C, strain set2, active compounds read low 0.994 | locus YJL187C, strain SWE1 (second series), active compounds read low 0.98 | locus YJL187C, strain SWE1, active compounds read low 1 | locus YJR043C, strain POL32, active compounds read low 0.999 | locus YJR066W, strain TOR1, active compounds read low 0.93
